In publication PMC5540273 (PLoS ONE, 2017):

How the values were obtained:
Conditions in all cases: concentration: 1 μM, replicates: in singlicate; n = 1
AKT3 = test system: AKT3
ALK = test system: ALK
AMPK-alpha1 = test system: T1, AMPK-alpha1
T1 construct: gene PRKAA1

AMPK-alpha2 = test system: T2, AMPK-alpha2
T2 construct: gene PRKAA2

ANKK1 = test system: ANKK1
ARK5 = test system: T3, ARK5
T3 construct: gene NUAK1

ASK1 = test system: T4, ASK1
T4 construct: gene MAP3K5

ASK2 = test system: T5, ASK2
T5 construct: gene MAP3K6

AURKB = test system: AURKB
AURKC = test system: AURKC
AXL = test system: AXL
BIKE = test system: T6, BIKE
T6 construct: gene BMP2K

BLK = test system: BLK
BMPR1A = test system: BMPR1A
BMPR1B = test system: BMPR1B
BMPR2 = test system: BMPR2
BMX = test system: BMX
BRAF = test system: BRAF
BRK = test system: T7, BRK
T7 construct: gene PTK6

AURKA = test system: AURKA
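Also: KINOMEscan kinase panel screen.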

Structure (SMILES): Nc1nc(-c2ccc3c(N)n[nH]c3c2)cc(N2CCC[C@@H](C(=O)Nc3ccccc3)C2)n1.O=C(O)C(F)(F)F.O=C(O)C(F)(F)F [GSK2288359]
- %Inh (AKT3): 0%
- %Inh (ALK): 5%
- %Inh (AMPK-alpha1): 9%
- %Inh (AMPK-alpha2): 26%
- %Inh (ANKK1): 12%
- %Inh (ARK5): 0%
- %Inh (ASK1): 1%
- %Inh (ASK2): 0%
- %Inh (AURKB): 0%
- %Inh (AURKC): 34%
- %Inh (AXL): 0%
- %Inh (BIKE): 29%
- %Inh (BLK): 0%
- %Inh (BMPR1A): 0%
- %Inh (BMPR1B): 0%
- %Inh (BMPR2): 10%
- %Inh (BMX): 0%
- %Inh (BRAF): 5%
- %Inh (BRK): 5%

Structure (SMILES): Cl.c1ccc(Cn2ccc3cc(Nc4ncnc5ccccc45)ccc32)cc1 [GW275568]
- %Inh (AKT3): 0%
- %Inh (ALK): 0%
- %Inh (AMPK-alpha1): 11%
- %Inh (AMPK-alpha2): 0%
- %Inh (ANKK1): 43%
- %Inh (ARK5): 29%
- %Inh (ASK1): 1%
- %Inh (ASK2): 0%
- %Inh (AURKA): 17%
- %Inh (AURKB): 30%
- %Inh (AURKC): 0%
- %Inh (AXL): 0%
- %Inh (BIKE): 13%
- %Inh (BLK): 0%
- %Inh (BMPR1A): 0%
- %Inh (BMPR1B): 0%
- %Inh (BMPR2): 13%
- %Inh (BMX): 18%
- %Inh (BRAF): 0%
- %Inh (BRK): 0%

Structure (SMILES): Cl.c1ccc(Cn2ncc3cc(Nc4ncnc5ccccc45)ccc32)cc1 [GW273749]
- %Inh (AKT3): 0%
- %Inh (ALK): 16%
- %Inh (AMPK-alpha1): 0%
- %Inh (AMPK-alpha2): 0%
- %Inh (ANKK1): 0%
- %Inh (ARK5): 0%
- %Inh (ASK1): 0%
- %Inh (ASK2): 1%
- %Inh (AURKA): 10%
- %Inh (AURKB): 8%
- %Inh (AURKC): 0%
- %Inh (AXL): 0%
- %Inh (BIKE): 0%
- %Inh (BLK): 17%
- %Inh (BMPR1A): 0%
- %Inh (BMPR1B): 0%
- %Inh (BMPR2): 0%
- %Inh (BMX): 0%
- %Inh (BRAF): 0%
- %Inh (BRK): 0%

Structure (SMILES): CSc1nn2c(=O)cc(N3CCOCC3)nc2n1Cc1cccc(Cl)c1Cl [GSK2347225]
- %Inh (AKT3): 1%
- %Inh (ALK): 30%
- %Inh (AMPK-alpha1): 11%
- %Inh (AMPK-alpha2): 20%
- %Inh (ANKK1): 19%
- %Inh (ARK5): 7%
- %Inh (ASK1): 14%
- %Inh (ASK2): 0%
- %Inh (AURKA): 21%
- %Inh (AURKB): 0%
- %Inh (AURKC): 11%
- %Inh (AXL): 45%
- %Inh (BIKE): 29%
- %Inh (BLK): 52%
- %Inh (BMPR1A): 19%
- %Inh (BMPR1B): 1%
- %Inh (BMPR2): 0%
- %Inh (BMX): 6%
- %Inh (BRAF): 0%
- %Inh (BRK): 17%

Structure (SMILES): CNc1nccc(-c2c(-c3ccc(F)cc3)ncn2C2CCN(C)CC2)n1 [SB-222903]
- %Inh (AKT3): 0%
- %Inh (ALK): 0%
- %Inh (AMPK-alpha1): 0%
- %Inh (AMPK-alpha2): 16%
- %Inh (ANKK1): 0%
- %Inh (ARK5): 4%
- %Inh (ASK1): 0%
- %Inh (ASK2): 0%
- %Inh (AURKA): 6%
- %Inh (AURKB): 0%
- %Inh (AURKC): 0%
- %Inh (AXL): 0%
- %Inh (BIKE): 0%
- %Inh (BLK): 36%
- %Inh (BMPR1A): 0%
- %Inh (BMPR1B): 0%
- %Inh (BMPR2): 11%
- %Inh (BMX): 0%
- %Inh (BRAF): 0%
- %Inh (BRK): 0%

Structure (SMILES): CCCc1ccc(S(=O)(=O)NC2CCN(c3ccnc(Nc4ccc(OC)cc4)n3)C2)cc1 (stereo not drawn) [GSK1379737]
- %Inh (AKT3): 0%
- %Inh (ALK): 30%
- %Inh (AMPK-alpha1): 0%
- %Inh (AMPK-alpha2): 0%
- %Inh (ANKK1): 0%
- %Inh (ARK5): 0%
- %Inh (ASK1): 0%
- %Inh (ASK2): 0%
- %Inh (AURKA): 0%
- %Inh (AURKB): 32%
- %Inh (AURKC): 0%
- %Inh (AXL): 0%
- %Inh (BIKE): 0%
- %Inh (BLK): 30%
- %Inh (BMPR1A): 0%
- %Inh (BMPR1B): 0%
- %Inh (BMPR2): 8%
- %Inh (BMX): 0%
- %Inh (BRAF): 0%
- %Inh (BRK): 6%

Structure (SMILES): Oc1ccc2ncnc(Nc3ccc(OCc4ccccc4)cc3)c2c1 [GI262866]
- %Inh (AKT3): 0%
- %Inh (ALK): 21%
- %Inh (AMPK-alpha1): 4%
- %Inh (AMPK-alpha2): 0%
- %Inh (ANKK1): 0%
- %Inh (ARK5): 15%
- %Inh (ASK1): 0%
- %Inh (ASK2): 7%
- %Inh (AURKA): 0%
- %Inh (AURKB): 21%
- %Inh (AURKC): 34%
- %Inh (AXL): 5%
- %Inh (BIKE): 20%
- %Inh (BLK): 31%
- %Inh (BMPR1A): 0%
- %Inh (BMPR1B): 0%
- %Inh (BMPR2): 0%
- %Inh (BMX): 0%
- %Inh (BRAF): 0%
- %Inh (BRK): 4%

Structure (SMILES): FC(F)(F)c1cc(Nc2nccc(-c3c(-c4ccc(Cl)cc4)nn4ncccc34)n2)ccc1Cl [GW829351]
- %Inh (AKT3): 0%
- %Inh (ALK): 8%
- %Inh (AMPK-alpha1): 0%
- %Inh (AMPK-alpha2): 0%
- %Inh (ANKK1): 0%
- %Inh (ARK5): 0%
- %Inh (ASK1): 0%
- %Inh (ASK2): 0%
- %Inh (AURKA): 5%
- %Inh (AURKB): 0%
- %Inh (AURKC): 0%
- %Inh (AXL): 0%
- %Inh (BIKE): 0%
- %Inh (BLK): 0%
- %Inh (BMPR1A): 0%
- %Inh (BMPR1B): 0%
- %Inh (BMPR2): 4%
- %Inh (BMX): 0%
- %Inh (BRAF): 0%
- %Inh (BRK): 0%
